The term AC50 denotes the concentration at which the activity in the assay is half-maximal.

About 5,100 (32%) of roughly 16,000 compounds were called active. Not shown: some 25% with an inconclusive outcome. This is one part of the list. Unmarked numbers belong to inactive results. The call rests on the fitted dose curve; in most records, active means well fitted curve in the direction sought with a large enough effect; inconclusive means small, poorly fitted or top-dose-only effect, or effect the other way; inactive means no such curve, though single readings can be large or run the other way.

The source of these data is PubChem BioAssay AID1851 (National Center for Advancing Translational Sciences (NCATS), 2009).
On the % scale 0 is the no-effect control and ±100 the full control effect.

This assay deals with Cytochrome P450 3A4 (Homo sapiens) (UniProt P08684). The experiment in a line: Cytochrome panel assay with activity outcomes. As to conditions: recombinant CYP, pro-luciferin dealkylation, luminescence, p450-cyp3a4; series mostly up to 57.1 µM; activity, negative = inhibition: at the top concentration.
Sequence of Cytochrome P450 3A4 (Homo sapiens) (P08684 whole entry, looked up): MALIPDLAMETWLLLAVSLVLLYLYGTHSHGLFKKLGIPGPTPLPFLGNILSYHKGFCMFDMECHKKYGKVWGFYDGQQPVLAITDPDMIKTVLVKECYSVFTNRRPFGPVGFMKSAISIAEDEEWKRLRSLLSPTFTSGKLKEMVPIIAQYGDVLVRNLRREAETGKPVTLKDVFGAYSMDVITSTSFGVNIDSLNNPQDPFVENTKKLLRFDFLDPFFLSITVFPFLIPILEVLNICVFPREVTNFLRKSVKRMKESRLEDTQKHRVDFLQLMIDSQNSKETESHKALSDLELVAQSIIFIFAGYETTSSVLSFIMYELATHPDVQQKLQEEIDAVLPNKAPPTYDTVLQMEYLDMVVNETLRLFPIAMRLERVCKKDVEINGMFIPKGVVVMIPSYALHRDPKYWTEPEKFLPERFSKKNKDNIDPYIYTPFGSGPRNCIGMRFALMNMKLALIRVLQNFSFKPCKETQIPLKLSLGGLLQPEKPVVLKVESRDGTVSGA
On to `CC(=O)OC[C@@H]1O[C@@H](O/N=C2/C[C@@H](O)[C@@H](O)[C@@H]3[C@@H]4C(=O)N(C5CCCCC5)C(=O)[C@H]4CC[C@@H]23)[C@H](OC(C)=O)[C@H](OC(C)=O)[C@@H]1OC(C)=O`, for which the “activity, negative = inhibition” value was -21.5% [at 11.4 µM].

Regarding `NCCSC[C@H](N)C(=O)O`, the activity, negative = inhibition was -7.49% [at 11.4 µM].

In the case of `CC(=O)N[C@@H]1CONC1=O`, the activity, negative = inhibition was -3.29% [at 11.4 µM].

As for `COc1ccc2nc(SCC(=O)c3ccco3)[nH]c2c1`, the AC50 was 11.2 µM (active).

Consider `O=c1[nH]c(=O)n([C@@H]2C[C@H](O)[C@H](CO)O2)cc1I`, for which the activity, negative = inhibition was -0.987% [at 25.6 µM].

Regarding `CCOC(=O)C1CCN(C(=O)C2CCN(S(=O)(=O)N3CCCC3)CC2)CC1`, the “activity, negative = inhibition” value was 6.47%.

`O=c1c(-c2ccccc2)nc2cnc(N3CCOCC3)nc2n1C1CC1`: the “activity, negative = inhibition” value is 7.55%.

As to `COc1ccc(CNc2ncnc3ccc(-c4cccc(NS(C)(=O)=O)c4)cc23)c(OC)c1`, the AC50 was 2 µM (active).

As for `Cc1c(C)n(C)c2ccc(C(=O)Nc3cccc4ccccc34)cc12`, the AC50 is 14.1 µM (active).

Regarding `COc1ccccc1N1CCN(C(=O)/C=C/c2ccc3c(c2)OCO3)CC1`, the half-maximal activity concentration (AC50) is 3.55 µM (active).

Take `O=C(O)COc1ccc(OCCNC[C@@H](O)COc2ccccc2)cc1`: the “activity, negative = inhibition” value is -17.3%.

With `CCCCCCCCC(=O)N/N=C/c1cccc(Br)c1`, the activity, negative = inhibition was -6.69% [at 11.4 µM].

For the compound `CNc1ncncc1-c1ccccc1C`, the AC50 is 0.631 µM (active).

Consider `N#Cc1cccc(NC(=O)N2CCCC3(CCN(C(=O)c4ccco4)CC3)C2)c1`, for which the AC50 is 5.01 µM (active).

Take `O=C(CCCCn1c(=S)[nH]c2ccsc2c1=O)NCc1ccco1`: the AC50 is 7.08 µM (active).

On to `CCc1ccc(C(=O)COC(=O)C(Cc2ccccc2)NC(=O)C2CCC(C)CC2)cc1` (configuration not stated), for which the AC50 is 3.55 µM (active).

For `CO[C@@H]1COC(=O)[C@@H](CCSC)NC(=O)C/C=C\[C@@H](C)COC(=O)[C@H](C)NC(=O)C/C=C\[C@H]1C`, the activity, negative = inhibition was -17.8% [at 11.4 µM].

`CCCCCCCCCCCCCCCCCC(=O)NC[C@@H](COP(=O)([O-])OCC[N+](C)(C)C)OCC`: the AC50 was 31.6 µM (active).

As for `O=C(Cn1c(SCC(=O)N2CCc3ccccc3C2)nc2ccccc21)NC1CCCC1`, the AC50 is 3.55 µM (active).

Consider `COCCNC(=O)C1CCN(S(=O)(=O)N2CCC3(CC2)OCCO3)CC1`, for which the “activity, negative = inhibition” value is -8.44%.

For `FC(F)(F)c1ccccc1-c1nc(NC2CC2)c2ccccc2n1`, the AC50 is 3.16 µM (active).

Turning to `CC(=O)Nc1nnc(CCN2CCCCC2)s1`, the “activity, negative = inhibition” value was 18%.

For the compound `Cc1cccc(NC(=O)c2cc(N3C(=O)CCC3=O)ccc2Cl)n1`, the “activity, negative = inhibition” value was -1.39%.

For the compound `COc1cccc(-c2nc(NCc3ccccc3)c3ccccc3n2)c1`, the AC50 was 12.6 µM (active).

In the case of `Cc1ccc(-c2n[nH]c(=S)n2/N=C/c2cccn2C)cc1`, the AC50 was 12.6 µM (active).

`CCOC(=O)N/N=C\c1ccc([N+](=O)[O-])o1`: the activity, negative = inhibition is -11.7% [at 2.29 µM].

With `Cc1sc(NC(=O)c2ccco2)c(C(c2cccnc2)N2CCCC2)c1C` (configuration not stated), the AC50 was 1.58 µM (active).

For `N#CCCn1c(=O)c(-c2ccc(F)cc2)nc2cnc(Oc3cccc(Cl)c3)nc21`, the “activity, negative = inhibition” value was -20.7%.

`CC(CO)Nc1nc(SCc2ccccc2)nc2sc3c(c12)CCC3` (configuration not stated): the AC50 is 14.1 µM (active).

`COc1ccc(CNc2ccnc(-c3ccc(N(C)C)cc3)n2)c(OC)c1`: the AC50 is 12.6 µM (active).

As to `COc1ccccc1CNc1ncnc2ccc(-c3cccc(NS(C)(=O)=O)c3)cc12`, the AC50 is 3.16 µM (active).

Consider `COc1ccc(NC(=O)N2CCCC3(CCN(S(C)(=O)=O)CC3)C2)cc1`, for which the AC50 was 31.6 µM (active).

On to `CN[C@H](CC(=O)O)C(=O)O`, for which the AC50 entry is “inactive”.

As for `CCCCC(=O)Nc1nnc(SCC(=O)NC2CCCC2)s1`, the activity, negative = inhibition is -12.4% [at 2.29 µM].

Consider `Cc1ccc(S(=O)(=O)N2CCN(C(=O)C3COc4ccccc4O3)CC2)cc1C` (configuration not stated), for which the AC50 was 11.2 µM (active).

Regarding `Cc1ccc2cc3cc(C(=O)N4CCCCC4C)oc3nc2c1` (configuration not stated), the AC50 is 12.6 µM (active).

As for `C#CCCCO/N=C1/C[C@@H](O)[C@@H](O)[C@@H]2[C@@H]3C(=O)N(C4CCCCC4)C(=O)[C@H]3CC[C@@H]12`, the AC50 was 3.16 µM (active).

As to `CCCCCCCCCCCCC(=O)N1CCCC[C@H]1CNC(=O)[C@@H](N)CCCCN`, the “activity, negative = inhibition” value is -26.5%.

As for `CCC(=O)NC(NC(=O)CC)C(Cl)Cl`, the “activity, negative = inhibition” value was -2.18%.

As to `COc1ccc(-n2c(CNc3ccc(C)cc3)nnc2SCC(=O)Nc2nc(-c3ccccc3)cs2)cc1`, the AC50 was 3.16 µM (active).

In the case of `COc1ccccc1NS(=O)(=O)c1cccc(C(=O)OCC(=O)Nc2cc(C)on2)c1`, the AC50 was 7.08 µM (active).

As to `Cc1ccccc1NS(=O)(=O)c1ccc2[nH]cc(C(=O)NCCCN3CCOCC3)c(=O)c2c1`, the AC50 was 2 µM (active).

As for `CCNc1ncc2nc(-c3ccc(F)cc3)c(=O)n(C[C@H]3CCCO3)c2n1`, the “activity, negative = inhibition” value is -18.2%.

With `COC(=O)C/C=C1\c2ccccc2[C@H](OC)[C@H]1C`, the activity, negative = inhibition is -2.89% [at 11.4 µM].

For `Cn1c(=O)c2c(nc(C(=N)SCC(=O)O)n2C)n(C)c1=O`, the activity, negative = inhibition is -27.7% [at 11.4 µM].

Turning to `Cc1cc(C2C(C#N)=C(N)OC3=C2C(=O)CC(C)(C)C3)c(C)s1` (configuration not stated), the AC50 is 3.55 µM (active).

In the case of `CCOC(=O)CSc1nnc(NC(=O)c2cccc(S(=O)(=O)N3CCCCCC3)c2)s1`, the activity, negative = inhibition was -15.1% [at 2.29 µM].
